From PubChem BioAssay
Hits are enriched below; roughly 12% of the tested compounds scored in any of these assays.
PLK1 PBD inh: qHTS for Inhibitors of PLK1-PDB (polo-like kinase 1 - polo-box domain): Primary Screen. Serine/threonine-protein kinase PLK1 (Homo sapiens), P53350. Plk1 PBD binding of FITC phosphopeptide, fluorescence polarization. Potency, µM, hits mostly inhibitors. 2.8% of 360,000 active. AID 720504, 2013; also: series mostly up to about 57 µM; nearly all actives have a fitted effect of over 65% in size
JMJD2A Tudor inh: qHTS Assay for Inhibitors of JMJD2A-Tudor Domain. Lysine-specific demethylase 4A (Homo sapiens), O75164. AlphaScreen JMJD2A-Tudor / H3K4me3 peptide binding. Potency, µM (series often up to 114 µM), actives largely listed as inhibitors. 4.4% of 390,000 active. AID 504339, 2011; also: nearly all actives have a fitted effect of over 50% in size
Sfp inh: qHTS Assay for Inhibitors of Bacillus subtilis Sfp phosphopantetheinyl transferase (PPTase); Biochemical Sfp PPTase activity, qHTS; AID 1490, 2009; 3.5% of 310,000 active; 4'-phosphopantetheinyl transferase ffp (Bacillus subtilis), Q9F4F7; Potency, µM, hits mostly inhibitors;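 also: the enzyme is Sfp with the accession as filed and its product quenches rhodamine fluorescence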
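Sfp 15 nM + cpd, 15 min RT; start w/ rhodamine-CoA 5 uM, BHQ-2-YbbR 12.5 uM (final); 50 mM Hepes pH 7.6, 10 mM MgCl2, 0.01% NP-40, 0.01% BSA; read 525/598 nm at 0 and 30 min.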
BAZ2B inh: qHTS Assay for Inhibitors of BAZ2B; Bromodomain adjacent to zinc finger domain protein 2B (Homo sapiens), Q9UIF8; AlphaScreen BAZ2B-H3K14Ac peptide displacement; Potency, µM (highest dose often 114 µM), most hits filed as inhibitors; 4.4% of 360,000 active; also: nearly all actives have a fitted effect of over 60% in size
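BAZ2B (50 nM) with biotin-H3(5-23)K14Ac peptide (50 nM) in PBS pH 7.4, 0.01% Tween-20, preformed 30 min, then compound 30 min at room temperature; top concentration 110uM. AlphaScreen streptavidin donor/nickel chelate acceptor beads (10 ug/mL final), 20 min dark, signal read.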
G9a inh: qHTS Assay for Inhibitors of Histone Lysine Methyltransferase G9a. Histone-lysine N-methyltransferase EHMT2 (Homo sapiens), Q96KQ7. G9a H3K9 monomethylation, AlphaScreen, 2 h. Potency, µM (highest dose often 102 µM), actives largely listed as inhibitors. 8.8% of 350,000 active; also: nearly all actives have a fitted effect of over 75% in size
Target sequence (Q96KQ7 913-1193 limits assumed): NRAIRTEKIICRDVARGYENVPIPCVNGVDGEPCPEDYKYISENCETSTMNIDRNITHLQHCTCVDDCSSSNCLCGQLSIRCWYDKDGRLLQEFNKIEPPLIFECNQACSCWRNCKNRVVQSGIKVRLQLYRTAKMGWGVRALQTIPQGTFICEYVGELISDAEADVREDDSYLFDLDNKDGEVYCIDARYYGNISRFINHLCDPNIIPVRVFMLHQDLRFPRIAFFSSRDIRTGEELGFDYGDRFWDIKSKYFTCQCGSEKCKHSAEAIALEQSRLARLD
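AlphaScreen read-out: biotin-H3K9 peptide (500 nM) methylation by 20 nM enzyme with 20 uM SAM, 2 h at room temperature after 15 min compound preincubation; anti-monomethyl H3K9 antibody plus donor/acceptor beads, 10 min dark.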
HP1b chromo inh: HTS for Inhibitors of HP1-beta Chromodomain Interactions with Methylated Histone Tails | Chromobox protein homolog 1 (Homo sapiens), P83916 | AlphaScreen HP1-beta / biotin-H3K9me3 peptide binding | Potency, µM (series often up to 114 µM), hits mostly inhibitors | 0.56% of 390,000 active; also: nearly all actives have a fitted effect of over 70% in size
Target sequence (P83916 whole entry, looked up): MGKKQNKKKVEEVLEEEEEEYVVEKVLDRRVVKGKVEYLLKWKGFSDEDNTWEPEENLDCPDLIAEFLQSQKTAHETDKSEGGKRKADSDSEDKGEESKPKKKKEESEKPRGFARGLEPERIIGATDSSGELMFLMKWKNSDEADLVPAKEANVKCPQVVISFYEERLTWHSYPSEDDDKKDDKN
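HP1-beta protein (50 nM final) preincubated 30 min at room temperature with biotinylated H3(1-18)K9me3 peptide (50 nM) in PBS pH 7.4, 0.01% Tween-20, then compound added for 30 min. AlphaScreen streptavidin donor/nickel chelate acceptor beads (10 ug/mL final), 30 min dark, luminescence read.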
Hits are given with their value; – = inactive; ? = inconclusive; · = no result given; [ ] = dose if it differs, or a comment. Calls follow the shape of the dose curve; as a rule, active = well fitted curve in the direction sought with a large enough effect; inconclusive = small, poorly fitted or top-dose-only effect, or another doubt; inactive = no such curve, though single readings can be large; an effect the other way counts as inactive or inconclusive.

SMILES | PLK1 PBD inh | JMJD2A Tudor inh | Sfp inh | BAZ2B inh | G9a inh | HP1b chromo inh
Cc1sc2ncnc(N3CCC(C(=O)Nc4cc(S(C)(=O)=O)ccc4Cl)CC3)c2c1C | – | – | · | – | – | –
CC(=O)Nc1ccc(C(=O)CSc2nc3ccccc3n2CC(=O)N2CCCC2)cc1 | ? | – | ? | – | ? | –
Nc1ccc(S(=O)(=O)N2CCN(S(=O)(=O)c3c(F)cccc3F)CC2)cc1 | · | 89µM | · | · | · | ·
O=C(/C=C/c1ccc(Cl)cc1)NC(=S)NN1CCCCC1c1cccnc1 (stereo not given) | · | · | – | ? | 22µM | ·
CC(=O)c1ccccc1OCCOCCOc1ccccc1C(C)=O | – | – | – | – | – | –
CCN(c1ccc(C)cc1C)S(=O)(=O)c1nnc(NC(=O)c2ccc(F)cc2)s1 | · | – | · | – | – | –
CCOCCn1ccc2c(OCC(=O)Nc3cccc([N+](=O)[O-])c3)cccc2c1=O | · | – | · | – | – | –
CC[C@H](C)[C@H](NC(=O)[C@H](Cc1ccc(O)cc1)NC(=O)[C@H](Cc1cnc[nH]1)NC(=O)[C@H](CCCNC(=N)N)NC(=O)[C@H](CC(C)C)NC(=O)[C@H](C)NC(=O)[C@@H](N)CO)C(=O)N[C@@H](CC(N)=O)C(=O)N[C@@H](CC(C)C)C(=O)N[C@H](C(=O)N[C@H](C(=O)N[C@@H](CCCNC(=N)N)C(=O)N[C@@H](CCC(N)=O)C(=O)N[C@@H](CCCNC(=N)N)C(=O)N[C@@H](Cc1ccc(O)cc1)C(N)=O)[C@@H](C)O)[C@@H](C)CC | · | · | – | · | · | ·
O=C(Cn1cncn1)N/N=C/c1cc([N+](=O)[O-])ccc1O | – | 25.1µM | – | 22.4µM | – | –
O=C(c1ccncc1)N1CCC2(CCCN(c3cccc(-c4ccccc4)c3)C2)CC1 | · | · | – | · | –[12.7 µM] | ·
CC(NS(=O)(=O)c1ccc(Br)cc1)C(=O)NCc1ccco1 (stereo not given) | – | – | – | – | ? | –
CCc1ccc(N=C2NC(=O)CS2)cc1 | – | – | – | – | –[0.501 µM] | –
Cc1cccc(N2CCN(C(=O)CCCSc3nc4ccccc4[nH]3)CC2)c1C | – | – | – | – | ? | –
COc1ccc(-c2nnc(SCC(=O)NCc3ccco3)o2)cc1 | – | – | – | – | ? | –
CCOC(=O)c1ccccc1NC(=O)c1ccc2c(SCC(=O)O)c3c(nc2c1)CCCC3 | ? | – | – | 50.1µM | ? | –
Cc1cccc(Oc2nc3c(c(=O)n(C)c(=O)n3C)n2C)c1C | · | – | · | – | – | –
COc1ccc2[nH]c(C(=O)O)c(CCC(=O)O)c2c1 | – | – | – | – | ? | –
O=C1CCc2cc(S(=O)(=O)Nc3ccccc3-c3ccccc3)ccc2N1 | · | – | · | · | · | ·
CCOC(=O)C1CCN(c2c(C(=O)c3ccccc3)cnc3ccc(CC)cc23)CC1 | – | – | – | ? | ? | –
CCc1ccc(OCc2nnc(SCCN3CCOCC3)n2CC)cc1 | – | 3.16µM | – | · | 7.08µM | ?
COCCNc1ccnc(-c2ccccc2CN(C)C)n1 | · | · | – | · | · | ·
Cc1ccc(C(=O)Nc2nnc(CC(=O)N/N=C/c3ccncc3)s2)cc1 | – | ? | – | ? | 35µM | –
CCOCC(=O)Nc1nnc(COc2ccc(Cl)cc2)s1 | 6.7µM | ? | 28µM | – | 4µM | ?
CC(C)CN(CC(C)C)CC(O)Cn1cc(/C=C/C(=O)c2ccccc2)c2ccccc21 (stereo not given) | · | – | · | 89µM | – | –
O=C(N/N=C/c1ccccc1Cl)c1nc2ccc([N+](=O)[O-])cc2c(=O)[nH]1 | 23.8µM | 25.1µM | – | – | ? | –
COc1cc(O)oc1C=Nc1ccc(Oc2ccccc2)cc1 | – | ? | – | ? | 45µM | –
O=C(Nc1nnc(SCc2ccc(F)cc2)s1)c1ccccn1 | – | 28µM | – | 25µM | 50µM | –
